The supplement of paper PMC5499739
In all, about 16,000 sequences were measured (“Z-score”: median about -0.37, highest 2% from about 3.1 on). What follows is part of a selection rich in the highest values, with near analogues and random picks from the rest.

These sequences were tested on RBM10 RRM1-ZnF-RRM2 (GST-tagged construct) (assay: RNAcompete 7-mer binding Z-score; higher = stronger binding preference).
Summary of the method: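 Each heptamer motif was given a one-sided Z-score for enrichment across the probes that contained it. GST-tagged RBM10 constructs (20 pmol) were combined with 1.5 nmol of a designed pool of 241 399 RNAs of up to 41 nt, transcribed from microarray-derived DNA templates. Binding took place in 1 ml Hepes pH 7.8 buffer containing KCl, NaCl, glycerol, DTT, BSA and glutathione Sepharose beads for 30 min at 4°C. After four 2-min washes at 4°C, bound RNA was identified by microarray hybridisation.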

Sequence | RNAcompete 7-mer binding Z-score
AAAACGU | -0.0197
GCGAGGG | 3.86
UGUGACC | -0.176
CGGAAAG | 1.91
AUAGGGG | 4.15
AAAGGGG | 4.22
AGAGAGG | 1.58
UGGUGAA | 1.22
UAUGGGC | 1.64
UGAGGGC | 2.22
GCGACGC | -0.253
UAGGAAA | 1.6
GCCAGCA | -0.205
GUGGGCG | 3.37
UCUAGCA | -0.712
AAGGGUC | 2.01
AGGAAGU | 1.21
UCUGUGG | 0.199
CCAUUUU | -1.08
AUUGGUG | 1.84
CCCACCC | -0.337
GUAGGUG | 3.25
ACGAGGU | 1.36
GAGAAGG | 4.54
CCGAUCU | -0.938

Sequence | RNAcompete 7-mer binding Z-score
AGAGGGG | 1.94
GCGCUGU | -0.191
UGGCUUU | -0.464
UGUGGUA | 0.833
GCUUAAG | -0.439
AAUAUAC | -0.26
CAUGAGG | 1.35
AGAACGG | 1.84
GGCUUGU | -0.318
UCUUAGC | -0.817
GUAGGUA | 2.25
UCACAAG | -0.256
AAGUGGG | 3.5
GCCAUGU | -0.632
CGAUAAU | -0.256
GGGGGAU | 2.89
CGAAGGA | 1.62
GCGGUGU | 0.96
ACAGGGU | 3.11
UCAACGC | -0.584
AUCGAGA | 0.352
CUAAGGA | 0.286
CGAUGUU | -0.657
ACGGGUA | 2.22
GUGGAAA | 2.46

Sequence | RNAcompete 7-mer binding Z-score
AAAUGGA | 3.34
AGGGGAU | 3.41
GAUAAGU | 0.0969
AGGGGAG | 2.52
ACCCAGG | -0.173
UAGACGC | -0.333
UGAAGCG | 0.581
GUAUGAA | 0.355
GGACCGU | 0.0532
AAAAAAA | -0.49
GUGCUAG | 0.268
AUAAGGG | 3.85
AAUGGAA | 3.27
CGGUAGU | 0.37
GUAGGAC | 1.86
GGGGUCA | 3
GGAUGGC | 2.46
UGGGAUG | 3.22
GGUGGGC | 3.19
AACGGAA | 1.91
AUGACUA | -0.347
GCUGGGA | 1.69
UGUAGCC | -0.624
UCAUUCU | -0.752
GGUGGCA | 2.34

Sequence | RNAcompete 7-mer binding Z-score
CAGGGGG | 2.58
AUAAGGU | 1.74
UAGCGAG | 0.694
UGACGCA | -0.107
AAGGGAC | 3.43
AGGCCCG | -0.759
UGGUAGU | 0.585
GUGGUGG | 3.78
GGAGGAU | 2.27
UACUUUA | -0.948
AGGAGGG | 3.31
AUAGGGC | 2.14
GAAAGGU | 4.42
AAAGGUG | 3.5
UUGGGAU | 1.9
CGUGGGG | 3.57
AAGGAAA | 3.21
AUUGGGA | 2.99
GCUCGAC | -0.53
GGGUGAA | 3.66
ACUGCUA | -0.653
UCCCGUU | -0.799
ACGUGGG | 2.48
AGCGGGC | 1.57
UAUGUCC | -0.785

Sequence | RNAcompete 7-mer binding Z-score
GUGGGAU | 3.57
GUUCACG | -0.355
AUAGAGG | 1.79
GAGGAGG | 2.99
UGCAGGG | 2.53
CCGUUGG | 0.228
CUAGAUU | -0.661
AAUUCAC | -0.643
CUAUGGG | 1.08
GGAGGUA | 3.82
GGUAUGA | 1.89
UCUUGCG | -0.664
GAGUGUU | 0.432
GGCGAAA | 1.35
GGGGAGA | 2.53
AAGGGCU | 1.39
AGAGGGA | 2.16
UAAGGAU | 1.55
AAAAAGG | 2.19
AGGUUUC | 0.184
ACUAUAU | -0.544
UAACAGG | 1.14
UGGGAAA | 2.49
UAAGGUU | 1.74
UGGAUGG | 3.42

Sequence | RNAcompete 7-mer binding Z-score
GGGAUAC | 2.71
GAUCGCU | -0.697
CCUUUCC | -0.887
GAGGGCA | 1.99
GAGUGGA | 3.07
AGAAAGG | 4.73
UGGGAGG | 4.58
AUGCGCG | -0.0889
UCAGCGU | -0.26
UUGGGUC | 1.03
UCUUUAA | -0.803
CCUCCAA | -0.857
UUGACGG | 0.399
UCGGGAG | 1.18
AAAGAAC | -0.0343
UGGAUGC | 0.778
AAGGAUG | 3.89
AGGGGUG | 3.14
AAAGGCU | 0.796
CGGGUAA | 1.81
CGCACCC | -0.748
CGGAAGA | 0.862
UUGGGGC | 2.04
GGGUAUG | 3.69
CGGAGCA | 1.02
